According to publication PMC5700166:

Columns and labels:
Test in all cases: protein-binding microarray (PBM); PBM: ~300 nM protein, 6 mM HEPES pH 7.8, 80 mM KCl, 0.5 mM EDTA, 0.5 mM EGTA, 6% glycerol, 35 ng/ul poly-dIdC, 1% milk, 1 h, room temperature; Ap Aiptasia and Nv Nematostella (sea anemones) / Co Capsaspora / Aq Amphimedon (sponge) / Dm Drosophila / Hu human; RHD is the Rel homology domain; high values mean tight binding
Conditions in all cases: dsDNA, one strand shown
GST-Ap-NF-kB RHD = target: T1, GST-Ap-NF-kB RHD (Exaiptasia pallida (Aiptasia), UniProt A0A913YAJ5 2-422)
T1 sequence: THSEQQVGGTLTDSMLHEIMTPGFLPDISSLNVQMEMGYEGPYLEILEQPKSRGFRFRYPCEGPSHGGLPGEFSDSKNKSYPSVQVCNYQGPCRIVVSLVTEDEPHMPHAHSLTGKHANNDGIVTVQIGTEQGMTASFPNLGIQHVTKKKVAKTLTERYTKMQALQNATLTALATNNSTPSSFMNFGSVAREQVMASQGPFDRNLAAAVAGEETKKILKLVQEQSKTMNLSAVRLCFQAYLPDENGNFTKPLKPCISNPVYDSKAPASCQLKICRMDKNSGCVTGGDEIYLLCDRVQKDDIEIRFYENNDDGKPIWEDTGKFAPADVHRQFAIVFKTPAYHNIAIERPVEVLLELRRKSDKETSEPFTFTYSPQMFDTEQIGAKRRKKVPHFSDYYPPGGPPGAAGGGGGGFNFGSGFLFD

[1] = target: T2, GST-Nv-NF-kB (Cys allele) (Nematostella vectensis, UniProt E5G601 2-411)
T2 sequence: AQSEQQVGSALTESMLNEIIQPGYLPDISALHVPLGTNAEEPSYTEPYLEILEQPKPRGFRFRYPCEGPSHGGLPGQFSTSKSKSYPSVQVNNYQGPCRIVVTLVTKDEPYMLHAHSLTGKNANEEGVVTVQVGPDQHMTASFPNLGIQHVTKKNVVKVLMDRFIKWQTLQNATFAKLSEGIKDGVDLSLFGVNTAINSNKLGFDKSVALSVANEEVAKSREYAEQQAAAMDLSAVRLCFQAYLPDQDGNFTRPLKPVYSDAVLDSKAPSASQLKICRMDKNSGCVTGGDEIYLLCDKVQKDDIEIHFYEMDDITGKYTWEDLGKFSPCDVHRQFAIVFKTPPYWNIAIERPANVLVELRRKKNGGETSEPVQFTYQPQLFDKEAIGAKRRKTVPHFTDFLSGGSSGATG

GST-Co-NF-kB = target: T3, GST-Co-NF-kB (Capsaspora owczarzaki, UniProt F1ARL5 200-546)
T3 sequence: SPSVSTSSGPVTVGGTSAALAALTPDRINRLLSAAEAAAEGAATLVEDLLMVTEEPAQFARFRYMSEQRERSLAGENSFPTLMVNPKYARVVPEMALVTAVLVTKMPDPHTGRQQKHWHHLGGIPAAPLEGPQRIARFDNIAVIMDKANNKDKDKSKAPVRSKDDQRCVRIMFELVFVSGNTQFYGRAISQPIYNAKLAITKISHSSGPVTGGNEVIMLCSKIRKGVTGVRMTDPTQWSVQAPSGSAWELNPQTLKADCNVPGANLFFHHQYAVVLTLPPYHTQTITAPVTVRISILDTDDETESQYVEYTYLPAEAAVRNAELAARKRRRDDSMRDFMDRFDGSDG

GST-Dm-Relish = target: T4, GST-Dm-Relish (Drosophila melanogaster, UniProt Q94527 99-473)
T4 sequence: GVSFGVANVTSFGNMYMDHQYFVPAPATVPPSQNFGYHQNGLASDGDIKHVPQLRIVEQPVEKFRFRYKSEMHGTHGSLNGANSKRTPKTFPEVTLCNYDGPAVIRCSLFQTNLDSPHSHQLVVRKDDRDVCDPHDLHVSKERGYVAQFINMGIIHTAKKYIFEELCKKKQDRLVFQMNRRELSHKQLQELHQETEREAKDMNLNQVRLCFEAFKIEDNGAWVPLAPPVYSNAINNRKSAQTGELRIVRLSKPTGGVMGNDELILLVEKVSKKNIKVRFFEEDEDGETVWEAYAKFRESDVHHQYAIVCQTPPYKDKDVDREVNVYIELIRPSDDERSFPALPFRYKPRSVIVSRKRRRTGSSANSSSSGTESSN

GST-Aq-NF-kB = target: T5, GST-Aq-NF-kB (Amphimedon queenslandica, UniProt A9Y5G7 2-389)
T5 sequence: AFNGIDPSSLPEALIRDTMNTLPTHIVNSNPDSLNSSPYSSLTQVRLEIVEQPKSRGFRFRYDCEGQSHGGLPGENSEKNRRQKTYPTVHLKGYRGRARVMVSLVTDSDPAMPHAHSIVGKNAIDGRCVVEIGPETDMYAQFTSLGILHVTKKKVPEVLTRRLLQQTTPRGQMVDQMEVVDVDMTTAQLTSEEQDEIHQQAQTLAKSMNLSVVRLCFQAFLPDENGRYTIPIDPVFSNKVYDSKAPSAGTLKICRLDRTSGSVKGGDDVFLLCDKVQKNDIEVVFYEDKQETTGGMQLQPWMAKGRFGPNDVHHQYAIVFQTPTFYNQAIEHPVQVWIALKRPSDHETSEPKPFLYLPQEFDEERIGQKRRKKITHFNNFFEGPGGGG

Sequence | binding signal (GST-Ap-NF-kB RHD) | binding signal [1] | binding signal (GST-Co-NF-kB) | binding signal (GST-Dm-Relish) | binding signal (GST-Aq-NF-kB)
CCGATTAACATCAGGGAATTACATGATGTTAATCGGGTCTTGATTCGCTTGACGCTGCTG | 4.01 z-score | 5.15 z-score | 4.3 z-score | 8.99 z-score | 4.92 z-score
CCGATTAACATCAAGTACTTCCCTGATGTTAATCGGGTCTTGATTCGCTTGACGCTGCTG | 2.1 z-score | 2.22 z-score | 2.13 z-score | 8.12 z-score | 3.13 z-score
CCGATTAACATCAATATAGTCCCTGATGTTAATCGGGTCTTGATTCGCTTGACGCTGCTG | 5.51 z-score | 4.77 z-score | 1.15 z-score | 1.16 z-score | 3.69 z-score
CCGATTAACATCAAATTCCCAGATGATGTTAATCGGGTCTTGATTCGCTTGACGCTGCTG | 2.43 z-score | 3.57 z-score | 3.87 z-score | 3.52 z-score | 2.42 z-score
CCGATTAACATCAGGGAAACTCATGATGTTAATCGGGTCTTGATTCGCTTGACGCTGCTG | 3.29 z-score | 4.53 z-score | 3.68 z-score | 1.31 z-score | 4.27 z-score
CCGATTAACATCACATATTTCCCTGATGTTAATCGGGTCTTGATTCGCTTGACGCTGCTG | 3.32 z-score | 4.97 z-score | 4.94 z-score | 1.93 z-score | 5.18 z-score
CCGATTAACATCAAATTTCCCGCTGATGTTAATCGGGTCTTGATTCGCTTGACGCTGCTG | 3.85 z-score | 5.17 z-score | 4.99 z-score | 2.88 z-score | 5.22 z-score
CCGATTAACATCAGAATAACCCCTGATGTTAATCGGGTCTTGATTCGCTTGACGCTGCTG | 5.37 z-score | 3.87 z-score | 1.66 z-score | 3.29 z-score | 4.42 z-score
CCGATTAACATCAGGGATTCACCTGATGTTAATCGGGTCTTGATTCGCTTGACGCTGCTG | 5.22 z-score | 4.92 z-score | 1.03 z-score | 9.89 z-score | 5.57 z-score
CCGATTAACATCAAACAAACCCCTGATGTTAATCGGGTCTTGATTCGCTTGACGCTGCTG | 4.35 z-score | 3.42 z-score | 1.74 z-score | 3.06 z-score | 3.95 z-score
CCGATTAACATCAAACTCTCCCCTGATGTTAATCGGGTCTTGATTCGCTTGACGCTGCTG | 5.13 z-score | 4.94 z-score | 6.22 z-score | 1.21 z-score | 4.74 z-score
CCGATTAACATCAGGGAAATAAATGATGTTAATCGGGTCTTGATTCGCTTGACGCTGCTG | 2.39 z-score | 4.44 z-score | 4.38 z-score | 2.1 z-score | 4.44 z-score
CCGATTAACATCAGGGATTTTCATGATGTTAATCGGGTCTTGATTCGCTTGACGCTGCTG | 5.23 z-score | 4.83 z-score | 1.61 z-score | 6.05 z-score | 5.16 z-score
CCGATTAACATCAATTTCCCGCCTGATGTTAATCGGGTCTTGATTCGCTTGACGCTGCTG | 2.79 z-score | 3.63 z-score | 3.64 z-score | 1.31 z-score | 2.64 z-score
CCGATTAACATCACGGGGGGTAATGATGTTAATCGGGTCTTGATTCGCTTGACGCTGCTG | 4.02 z-score | 2.73 z-score | 6.28 z-score | 3.64 z-score | 3.77 z-score
CCGATTAACATCAGACCTCCCCCTGATGTTAATCGGGTCTTGATTCGCTTGACGCTGCTG | 6.03 z-score | 3.94 z-score | 5.48 z-score | 2.4 z-score | 4.44 z-score
CCGATTAACATCACTTTACCCCCTGATGTTAATCGGGTCTTGATTCGCTTGACGCTGCTG | 4.02 z-score | 2.61 z-score | 6.83 z-score | 2.27 z-score | 3.05 z-score
CCGATTAACATCAAGAGACCCCCTGATGTTAATCGGGTCTTGATTCGCTTGACGCTGCTG | 5.03 z-score | 2.88 z-score | 2.08 z-score | 3.99 z-score | 3.76 z-score
CCGATTAACATCAGAAATCCCGCTGATGTTAATCGGGTCTTGATTCGCTTGACGCTGCTG | 3.54 z-score | 2.85 z-score | 1.57 z-score | 4.94 z-score | 3.08 z-score
CCGATTAACATCAAATAGCCCCCTGATGTTAATCGGGTCTTGATTCGCTTGACGCTGCTG | 5.01 z-score | 4.8 z-score | 2.9 z-score | 4.26 z-score | 5.62 z-score
CCGATTAACATCAGAAATCCCACTGATGTTAATCGGGTCTTGATTCGCTTGACGCTGCTG | 2.54 z-score | 2.54 z-score | 1.65 z-score | 5.45 z-score | 2.41 z-score
CCGATTAACATCAGGGAATTAACTGATGTTAATCGGGTCTTGATTCGCTTGACGCTGCTG | 2.83 z-score | 4.33 z-score | 2.63 z-score | 4.07 z-score | 5.19 z-score
CCGATTAACATCAGGAAACACCCTGATGTTAATCGGGTCTTGATTCGCTTGACGCTGCTG | 3.05 z-score | 2.79 z-score | 1.1 z-score | 4.19 z-score | 6.01 z-score
CCGATTAACATCAAGGGATCCCCTGATGTTAATCGGGTCTTGATTCGCTTGACGCTGCTG | 8.25 z-score | 5.8 z-score | 4.18 z-score | 9.18 z-score | 6.19 z-score
CCGATTAACATCAAGTAAATCCCTGATGTTAATCGGGTCTTGATTCGCTTGACGCTGCTG | 2.24 z-score | 2.71 z-score | 1.22 z-score | 7.89 z-score | 3.24 z-score
CCGATTAACATCAGGGAACAACCTGATGTTAATCGGGTCTTGATTCGCTTGACGCTGCTG | 2.52 z-score | 2.46 z-score | 1.05 z-score | 4.7 z-score | 4.61 z-score
CCGATTAACATCAGGGATACCCCTGATGTTAATCGGGTCTTGATTCGCTTGACGCTGCTG | 6.66 z-score | 5.69 z-score | 4 z-score | 7.22 z-score | 6.98 z-score
CCGATTAACATCAGATTTCCCACTGATGTTAATCGGGTCTTGATTCGCTTGACGCTGCTG | 1.83 z-score | 3.74 z-score | 3.15 z-score | 2.02 z-score | 2.32 z-score
